For one sequence, binding signal results are on record in paper PMC7862700, “An all-to-all approach to the identification of sequence-specific readers for epigenetic DNA modifications on cytosine”.

Holding throughout (test): DAPPL (digital affinity profiling via proximity ligation, sequencing); 10 mM Tris-HCl pH 7.5, 50 mM NaCl, 1 mM DTT, 4% glycerol, room temperature, 30 min; GST-TFs on glutathione beads, 16-mer random dsDNA library, 0.1% formaldehyde crosslink after washing; high values mean tight binding
Common to all, as to conditions: protein: recombinant; tags: N-terminal GST; dsDNA, one strand shown

The target of one test is T1, ELK1 (Homo sapiens, UniProt P19419 1-428).
T1 sequence: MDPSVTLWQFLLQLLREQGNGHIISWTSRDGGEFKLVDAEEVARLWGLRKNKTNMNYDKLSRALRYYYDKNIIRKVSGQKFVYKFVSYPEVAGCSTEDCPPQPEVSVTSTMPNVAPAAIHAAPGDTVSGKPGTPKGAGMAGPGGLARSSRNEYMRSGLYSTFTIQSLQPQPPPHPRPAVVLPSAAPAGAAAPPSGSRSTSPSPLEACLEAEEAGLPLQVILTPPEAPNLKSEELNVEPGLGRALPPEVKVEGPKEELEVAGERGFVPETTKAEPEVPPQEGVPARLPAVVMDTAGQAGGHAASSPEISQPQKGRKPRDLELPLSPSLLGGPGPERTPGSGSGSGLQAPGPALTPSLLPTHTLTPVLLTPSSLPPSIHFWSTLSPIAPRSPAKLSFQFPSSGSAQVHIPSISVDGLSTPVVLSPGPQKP
The essentials: (§1)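 The binding signal reported is, for every hexamer, its read frequency for a factor over its read frequency for the tag-only sample. Reads came from pools of yeast-expressed, GST-fused human transcription factors on glutathione beads, barcoded with DNA and mixed with that sample, which were incubated with 200 nmole of a random double-stranded 16-mer DNA library in Tris/NaCl/DTT/glycerol buffer at room temperature for 30 min. After washing, the pools were crosslinked with 0.1% formaldehyde, proximity-ligated with BsaI/T4 ligase for 1 h at 37 °C, PCR-amplified and sequenced on an Illumina NextSeq500.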

In another test the target is T2, GABPA (Homo sapiens, UniProt Q06546 1-454).
T2 sequence: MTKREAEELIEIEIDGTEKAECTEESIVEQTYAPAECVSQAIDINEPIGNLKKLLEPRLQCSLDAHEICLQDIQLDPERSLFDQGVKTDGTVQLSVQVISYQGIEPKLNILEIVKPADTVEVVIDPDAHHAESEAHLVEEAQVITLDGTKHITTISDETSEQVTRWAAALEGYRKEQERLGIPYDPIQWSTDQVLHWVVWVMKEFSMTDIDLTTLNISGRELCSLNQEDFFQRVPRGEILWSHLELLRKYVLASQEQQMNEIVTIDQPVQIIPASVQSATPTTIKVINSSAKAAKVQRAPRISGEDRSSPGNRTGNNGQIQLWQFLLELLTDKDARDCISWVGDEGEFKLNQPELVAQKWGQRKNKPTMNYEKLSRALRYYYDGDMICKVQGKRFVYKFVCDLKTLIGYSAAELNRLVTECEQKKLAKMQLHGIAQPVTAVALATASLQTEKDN
The essentials: as §1

A further test concerns the target T3, ERG (Homo sapiens, UniProt P11308 1-479).
T3 sequence: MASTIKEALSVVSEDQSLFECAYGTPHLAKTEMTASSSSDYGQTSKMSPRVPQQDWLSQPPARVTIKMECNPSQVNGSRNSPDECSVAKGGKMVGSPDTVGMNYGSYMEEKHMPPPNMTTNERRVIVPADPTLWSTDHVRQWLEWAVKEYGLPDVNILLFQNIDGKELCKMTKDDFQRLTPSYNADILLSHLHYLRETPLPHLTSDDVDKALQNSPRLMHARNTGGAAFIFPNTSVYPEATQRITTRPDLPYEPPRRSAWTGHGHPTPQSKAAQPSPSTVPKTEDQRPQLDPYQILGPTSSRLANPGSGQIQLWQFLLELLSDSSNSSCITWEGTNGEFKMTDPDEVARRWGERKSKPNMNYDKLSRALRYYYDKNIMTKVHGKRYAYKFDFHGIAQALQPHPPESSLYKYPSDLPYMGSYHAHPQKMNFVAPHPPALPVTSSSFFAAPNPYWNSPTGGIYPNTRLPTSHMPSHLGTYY
The essentials: as §1

For another test, the target named is ELF1 (Homo sapiens, UniProt P32519 1-619). An outline of the steps:
as §1

Another test addresses SPIB (Homo sapiens, UniProt Q01892 1-262). An outline of the steps:
as §1

For a further test, the target named is T4, FEV (Homo sapiens, UniProt Q99581 1-238).
T4 sequence: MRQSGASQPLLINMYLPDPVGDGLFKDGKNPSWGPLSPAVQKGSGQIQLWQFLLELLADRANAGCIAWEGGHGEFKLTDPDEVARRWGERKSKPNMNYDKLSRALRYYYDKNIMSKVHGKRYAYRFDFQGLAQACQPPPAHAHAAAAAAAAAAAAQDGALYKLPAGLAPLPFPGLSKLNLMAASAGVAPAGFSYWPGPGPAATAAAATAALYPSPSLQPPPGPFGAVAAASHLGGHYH
The essentials:
as §1

The target in another test is ETV5 (Homo sapiens, UniProt P41161 1-510). The essentials:
as §1

The target of the next test is ELF4 (Homo sapiens, UniProt Q99607 1-663). The essentials:
as §1

The target in the next test is T5, ELK4 (Homo sapiens, UniProt P28324-2 1-405).
T5 sequence: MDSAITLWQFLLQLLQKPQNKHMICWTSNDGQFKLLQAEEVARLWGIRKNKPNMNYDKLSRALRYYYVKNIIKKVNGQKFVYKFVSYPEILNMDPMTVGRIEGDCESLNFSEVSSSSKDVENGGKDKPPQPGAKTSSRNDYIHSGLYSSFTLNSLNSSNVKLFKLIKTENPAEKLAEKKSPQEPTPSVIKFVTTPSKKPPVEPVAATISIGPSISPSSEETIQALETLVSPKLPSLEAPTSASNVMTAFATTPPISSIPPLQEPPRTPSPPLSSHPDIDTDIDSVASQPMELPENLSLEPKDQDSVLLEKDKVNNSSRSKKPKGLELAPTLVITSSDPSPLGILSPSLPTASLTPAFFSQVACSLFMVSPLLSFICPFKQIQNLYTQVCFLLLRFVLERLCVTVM
The essentials: as §1

Another test concerns the target T6, ETV2 (Homo sapiens, UniProt O00321 1-342).
T6 sequence: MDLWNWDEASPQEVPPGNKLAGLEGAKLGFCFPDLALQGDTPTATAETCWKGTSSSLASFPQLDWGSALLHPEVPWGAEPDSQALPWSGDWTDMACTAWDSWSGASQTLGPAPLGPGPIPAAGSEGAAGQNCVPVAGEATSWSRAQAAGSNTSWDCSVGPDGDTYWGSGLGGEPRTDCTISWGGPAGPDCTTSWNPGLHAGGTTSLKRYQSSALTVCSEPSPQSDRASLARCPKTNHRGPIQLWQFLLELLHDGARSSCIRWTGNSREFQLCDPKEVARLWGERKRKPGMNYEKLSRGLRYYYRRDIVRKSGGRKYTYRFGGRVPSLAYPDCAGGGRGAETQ
The essentials:
as §1

The target in another test is T7, ELF3 (Homo sapiens, UniProt P78545 1-371).
T7 sequence: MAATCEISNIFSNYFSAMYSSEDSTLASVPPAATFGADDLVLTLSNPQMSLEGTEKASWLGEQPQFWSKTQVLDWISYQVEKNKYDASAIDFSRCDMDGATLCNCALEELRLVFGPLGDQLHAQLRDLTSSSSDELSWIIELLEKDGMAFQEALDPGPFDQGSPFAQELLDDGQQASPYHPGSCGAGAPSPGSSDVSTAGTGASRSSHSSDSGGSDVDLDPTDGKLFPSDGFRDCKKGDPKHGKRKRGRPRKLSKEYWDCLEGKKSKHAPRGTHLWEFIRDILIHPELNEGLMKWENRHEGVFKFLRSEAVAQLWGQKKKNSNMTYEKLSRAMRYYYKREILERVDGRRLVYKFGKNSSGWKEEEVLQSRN
The essentials:
as §1

In the next test the target is ETV1 (Homo sapiens, UniProt P50549 1-477). The essentials: as §1
Another test addresses T8, ERF (Homo sapiens, UniProt P50548 1-548).
T8 sequence: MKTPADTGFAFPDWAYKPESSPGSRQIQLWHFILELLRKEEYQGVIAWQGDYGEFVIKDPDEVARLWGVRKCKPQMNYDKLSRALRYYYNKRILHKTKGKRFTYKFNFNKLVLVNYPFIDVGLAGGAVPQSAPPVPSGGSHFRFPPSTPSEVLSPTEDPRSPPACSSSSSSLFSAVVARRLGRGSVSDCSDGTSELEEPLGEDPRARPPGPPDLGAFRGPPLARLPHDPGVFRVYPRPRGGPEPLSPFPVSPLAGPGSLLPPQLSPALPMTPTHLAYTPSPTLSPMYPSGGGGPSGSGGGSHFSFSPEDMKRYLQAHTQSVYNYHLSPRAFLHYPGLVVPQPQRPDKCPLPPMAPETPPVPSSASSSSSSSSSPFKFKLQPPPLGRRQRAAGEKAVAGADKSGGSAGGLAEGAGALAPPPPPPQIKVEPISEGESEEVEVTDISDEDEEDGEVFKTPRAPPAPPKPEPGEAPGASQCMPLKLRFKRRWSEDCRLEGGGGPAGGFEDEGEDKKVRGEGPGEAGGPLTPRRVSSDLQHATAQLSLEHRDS
An outline of the steps: as §1

The target in another test is T9, ETV3L (Homo sapiens, UniProt Q6ZN32 1-361).
T9 sequence: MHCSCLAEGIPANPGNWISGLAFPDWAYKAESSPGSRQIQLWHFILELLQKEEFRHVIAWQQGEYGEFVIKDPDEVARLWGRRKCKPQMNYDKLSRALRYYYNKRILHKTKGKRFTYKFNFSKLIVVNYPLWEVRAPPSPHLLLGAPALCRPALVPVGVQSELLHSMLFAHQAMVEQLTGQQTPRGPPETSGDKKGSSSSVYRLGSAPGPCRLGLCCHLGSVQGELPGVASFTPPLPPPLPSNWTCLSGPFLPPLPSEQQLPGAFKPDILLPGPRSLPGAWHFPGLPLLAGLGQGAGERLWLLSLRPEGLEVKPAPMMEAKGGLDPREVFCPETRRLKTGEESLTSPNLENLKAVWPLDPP
The essentials:
as §1

A further test has as its target T10, ETS2 (Homo sapiens, UniProt P15036 1-469).
T10 sequence: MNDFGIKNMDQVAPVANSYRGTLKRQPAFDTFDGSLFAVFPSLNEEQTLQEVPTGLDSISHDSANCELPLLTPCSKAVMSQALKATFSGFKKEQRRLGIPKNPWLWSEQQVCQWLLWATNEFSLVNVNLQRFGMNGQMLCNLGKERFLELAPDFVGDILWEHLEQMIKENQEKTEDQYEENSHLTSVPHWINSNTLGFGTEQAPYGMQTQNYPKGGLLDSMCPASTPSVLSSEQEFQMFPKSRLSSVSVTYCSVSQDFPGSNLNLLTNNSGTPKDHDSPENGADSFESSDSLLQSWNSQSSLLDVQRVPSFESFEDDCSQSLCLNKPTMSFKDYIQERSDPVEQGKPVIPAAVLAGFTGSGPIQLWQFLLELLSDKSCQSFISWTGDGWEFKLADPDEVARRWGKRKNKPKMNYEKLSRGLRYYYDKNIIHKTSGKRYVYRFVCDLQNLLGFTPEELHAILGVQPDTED
The essentials:
as §1

The target in a further test is T11, SPDEF (Homo sapiens, UniProt O95238 1-335).
T11 sequence: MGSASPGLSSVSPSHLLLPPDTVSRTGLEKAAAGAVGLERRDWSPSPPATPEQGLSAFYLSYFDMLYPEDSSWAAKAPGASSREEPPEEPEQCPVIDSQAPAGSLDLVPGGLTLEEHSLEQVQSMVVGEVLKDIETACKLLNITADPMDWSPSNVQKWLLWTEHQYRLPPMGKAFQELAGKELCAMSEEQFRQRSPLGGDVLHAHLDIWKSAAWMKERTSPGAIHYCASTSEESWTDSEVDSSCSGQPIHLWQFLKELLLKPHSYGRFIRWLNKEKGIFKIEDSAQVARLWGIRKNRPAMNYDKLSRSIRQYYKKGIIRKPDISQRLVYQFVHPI
The essentials:
as §1

The next test concerns the target T12, ETV7 (Homo sapiens, UniProt Q9Y603 1-341).
T12 sequence: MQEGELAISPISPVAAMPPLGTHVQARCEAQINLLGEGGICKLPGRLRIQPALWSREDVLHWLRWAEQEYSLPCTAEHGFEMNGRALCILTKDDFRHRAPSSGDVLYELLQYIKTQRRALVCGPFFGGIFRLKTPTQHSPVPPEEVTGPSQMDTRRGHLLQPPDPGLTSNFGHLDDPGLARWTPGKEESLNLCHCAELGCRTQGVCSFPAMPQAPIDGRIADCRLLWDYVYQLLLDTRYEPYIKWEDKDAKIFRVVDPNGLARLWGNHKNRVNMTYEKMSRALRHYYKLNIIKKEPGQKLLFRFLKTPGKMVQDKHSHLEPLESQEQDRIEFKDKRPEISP
The essentials: as §1

The next test deals with T13, ETV3 (Homo sapiens, UniProt P41162-2 1-143).
T13 sequence: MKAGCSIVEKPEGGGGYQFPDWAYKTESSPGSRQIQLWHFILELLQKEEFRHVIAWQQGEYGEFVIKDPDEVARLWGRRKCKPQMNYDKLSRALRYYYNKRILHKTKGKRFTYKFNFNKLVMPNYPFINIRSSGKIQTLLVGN
The essentials: as §1

For the next test, the target named is ETV6 (Homo sapiens, UniProt P41212 1-452). An outline of the steps:
as §1

ETV5, sequence (P41161 whole entry): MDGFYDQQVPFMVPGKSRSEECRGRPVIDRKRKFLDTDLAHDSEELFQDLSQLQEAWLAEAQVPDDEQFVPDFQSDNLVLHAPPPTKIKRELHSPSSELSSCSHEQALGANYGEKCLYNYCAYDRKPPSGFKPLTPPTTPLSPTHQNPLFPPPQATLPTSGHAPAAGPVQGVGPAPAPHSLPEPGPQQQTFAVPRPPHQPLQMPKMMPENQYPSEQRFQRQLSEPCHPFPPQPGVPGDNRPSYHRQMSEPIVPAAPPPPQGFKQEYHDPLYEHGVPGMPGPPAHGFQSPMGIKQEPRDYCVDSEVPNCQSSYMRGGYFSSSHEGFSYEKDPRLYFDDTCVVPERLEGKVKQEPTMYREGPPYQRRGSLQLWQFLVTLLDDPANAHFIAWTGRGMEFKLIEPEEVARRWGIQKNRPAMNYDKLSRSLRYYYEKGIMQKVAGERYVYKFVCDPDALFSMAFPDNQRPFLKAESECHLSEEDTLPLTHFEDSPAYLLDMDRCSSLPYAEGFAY
ETV1, sequence (P50549 whole entry): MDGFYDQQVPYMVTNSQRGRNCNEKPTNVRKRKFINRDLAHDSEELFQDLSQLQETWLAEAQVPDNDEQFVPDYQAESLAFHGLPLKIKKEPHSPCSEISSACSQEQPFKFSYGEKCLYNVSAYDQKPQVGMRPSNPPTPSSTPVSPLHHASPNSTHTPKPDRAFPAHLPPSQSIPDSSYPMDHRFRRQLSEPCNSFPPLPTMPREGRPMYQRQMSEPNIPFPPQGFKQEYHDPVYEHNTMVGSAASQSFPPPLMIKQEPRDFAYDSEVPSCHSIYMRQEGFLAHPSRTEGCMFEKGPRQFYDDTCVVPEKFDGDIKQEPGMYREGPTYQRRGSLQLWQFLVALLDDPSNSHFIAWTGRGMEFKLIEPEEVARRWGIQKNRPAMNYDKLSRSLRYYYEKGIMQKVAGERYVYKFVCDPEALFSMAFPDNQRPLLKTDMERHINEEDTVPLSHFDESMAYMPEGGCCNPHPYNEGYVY
ELF4, sequence (Q99607 whole entry): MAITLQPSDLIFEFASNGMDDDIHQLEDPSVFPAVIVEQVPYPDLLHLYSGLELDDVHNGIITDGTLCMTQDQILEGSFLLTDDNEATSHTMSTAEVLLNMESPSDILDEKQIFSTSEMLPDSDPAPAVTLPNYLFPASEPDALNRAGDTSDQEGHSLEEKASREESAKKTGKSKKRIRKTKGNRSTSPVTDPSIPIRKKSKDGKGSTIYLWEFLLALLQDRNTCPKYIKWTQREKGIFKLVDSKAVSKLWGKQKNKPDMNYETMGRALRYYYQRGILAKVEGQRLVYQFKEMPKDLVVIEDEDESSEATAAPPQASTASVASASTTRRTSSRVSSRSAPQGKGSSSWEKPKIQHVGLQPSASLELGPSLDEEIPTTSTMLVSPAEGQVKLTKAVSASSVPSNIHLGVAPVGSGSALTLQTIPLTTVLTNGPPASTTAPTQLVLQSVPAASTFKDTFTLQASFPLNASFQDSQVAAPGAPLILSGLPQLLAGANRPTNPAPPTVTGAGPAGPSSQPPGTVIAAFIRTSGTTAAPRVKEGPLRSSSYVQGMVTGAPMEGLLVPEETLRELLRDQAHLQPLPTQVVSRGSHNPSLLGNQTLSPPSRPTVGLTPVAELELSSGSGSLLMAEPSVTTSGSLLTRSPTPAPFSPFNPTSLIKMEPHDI
ETV6, sequence (P41212 whole entry): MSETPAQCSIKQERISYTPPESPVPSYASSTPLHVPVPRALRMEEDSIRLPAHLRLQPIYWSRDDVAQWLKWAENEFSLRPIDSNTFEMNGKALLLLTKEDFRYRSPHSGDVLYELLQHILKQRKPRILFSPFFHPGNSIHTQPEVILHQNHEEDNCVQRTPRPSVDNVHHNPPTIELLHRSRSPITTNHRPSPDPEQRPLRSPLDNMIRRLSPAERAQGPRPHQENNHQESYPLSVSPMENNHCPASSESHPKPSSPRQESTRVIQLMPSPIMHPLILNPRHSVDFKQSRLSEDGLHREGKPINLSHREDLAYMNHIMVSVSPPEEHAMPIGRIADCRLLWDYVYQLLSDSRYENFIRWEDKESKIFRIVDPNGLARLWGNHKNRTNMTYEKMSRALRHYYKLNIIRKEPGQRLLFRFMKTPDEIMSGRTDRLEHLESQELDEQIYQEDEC
SPIB, sequence (Q01892 whole entry): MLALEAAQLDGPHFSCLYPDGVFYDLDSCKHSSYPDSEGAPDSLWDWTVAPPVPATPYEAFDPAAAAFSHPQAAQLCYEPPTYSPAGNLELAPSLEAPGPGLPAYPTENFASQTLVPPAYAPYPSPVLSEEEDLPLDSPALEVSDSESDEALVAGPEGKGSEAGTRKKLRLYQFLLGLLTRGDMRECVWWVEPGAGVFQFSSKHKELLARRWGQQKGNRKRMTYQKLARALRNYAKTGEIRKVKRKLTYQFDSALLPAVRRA
ELF1, sequence (P32519 whole entry): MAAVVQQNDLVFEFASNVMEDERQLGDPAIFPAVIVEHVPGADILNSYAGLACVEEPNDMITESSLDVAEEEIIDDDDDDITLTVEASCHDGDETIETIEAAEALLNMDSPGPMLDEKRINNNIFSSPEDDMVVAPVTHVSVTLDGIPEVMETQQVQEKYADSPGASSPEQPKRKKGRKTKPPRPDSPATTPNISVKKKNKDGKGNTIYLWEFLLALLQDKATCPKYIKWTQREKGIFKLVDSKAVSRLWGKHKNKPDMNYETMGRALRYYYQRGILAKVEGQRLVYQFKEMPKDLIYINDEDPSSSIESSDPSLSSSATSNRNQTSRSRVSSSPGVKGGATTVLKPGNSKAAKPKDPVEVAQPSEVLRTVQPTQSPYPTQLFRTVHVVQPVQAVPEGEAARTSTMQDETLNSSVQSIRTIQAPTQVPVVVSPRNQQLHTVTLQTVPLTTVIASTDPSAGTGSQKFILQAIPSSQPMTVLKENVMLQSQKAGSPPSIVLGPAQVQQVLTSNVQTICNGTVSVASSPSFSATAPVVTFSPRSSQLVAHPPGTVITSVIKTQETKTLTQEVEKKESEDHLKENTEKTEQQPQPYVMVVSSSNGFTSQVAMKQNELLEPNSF

As for ATCAAA, the binding signal with ELK1 is 1.05 fold enrichment (6-mer frequency, TF over GST control); in the test with GABPA it was 1.13 fold enrichment (6-mer frequency, TF over GST control); in the test with ERG it was 1.11 fold enrichment (6-mer frequency, TF over GST control); in the test with ELF1, 1.07 fold enrichment (6-mer frequency, TF over GST control); with SPIB, 1.02 fold enrichment (6-mer frequency, TF over GST control); with FEV, 1.03 fold enrichment (6-mer frequency, TF over GST control). Also, the binding signal in the test with ETV5 was 1.06 fold enrichment (6-mer frequency, TF over GST control); with ELF4, 1.12 fold enrichment (6-mer frequency, TF over GST control); with ELK4 it was 1.1 fold enrichment (6-mer frequency, TF over GST control); with ETV2, 1.11 fold enrichment (6-mer frequency, TF over GST control); with ELF3, 1.04 fold enrichment (6-mer frequency, TF over GST control); in the test with ETV1, 1.15 fold enrichment (6-mer frequency, TF over GST control). Besides, the binding signal with ERF is 1.08 fold enrichment (6-mer frequency, TF over GST control); with ETV3L, 1.08 fold enrichment (6-mer frequency, TF over GST control); in the test with ETS2, 1.07 fold enrichment (6-mer frequency, TF over GST control); with SPDEF, 1.06 fold enrichment (6-mer frequency, TF over GST control); with ETV7, 1.1 fold enrichment (6-mer frequency, TF over GST control); with ETV3, 1.01 fold enrichment (6-mer frequency, TF over GST control). Moreover, the binding signal with ETV6 is 1.07 fold enrichment (6-mer frequency, TF over GST control).
